Assay results taken from PubChem BioAssay (NCATS).
Records with an inconclusive call do not appear. The source made the active and inactive calls. Calls come from the whole dose curve; as a rule, active = well fitted inhibition curve with a large enough effect; inconclusive = small, poorly fitted or top-dose-only effect; inactive = flat fitted curve, though single readings scatter.

The compounds below were run against Calcium and integrin-binding protein 1 (Homo sapiens) (UniProt Q99828) (assay: Primary qHTS for Identification of Calcium Integrin Binding Protein 1 (CIB1) Competitor (AID 1508620;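 note: GST tagged CIB1 binding a fluorescein labelled alphaIIb integrin peptide tracer; top concentration of the series differs between compounds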)). Conditions: CIB1-GST / FITC-alphaIIb peptide fluorescence polarization; series mostly up to 114 µM; activity change, negative = inhibition: at the top concentration.
Calcium and integrin-binding protein 1 (Homo sapiens), sequence (Q99828 whole entry, looked up): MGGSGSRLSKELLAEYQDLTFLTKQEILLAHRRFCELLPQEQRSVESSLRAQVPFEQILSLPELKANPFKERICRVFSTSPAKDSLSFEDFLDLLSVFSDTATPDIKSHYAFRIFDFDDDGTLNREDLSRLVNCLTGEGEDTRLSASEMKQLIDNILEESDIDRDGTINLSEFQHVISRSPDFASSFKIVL
Summary of the method: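 Fluorescence polarization competition: CIB1-GST (1 uM final) preincubated with compound 15 min at room temperature, then FITC-labeled alphaIIb peptide (100 nM final) added for another 15 min. Polarization read at Ex 480/Em 540.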
% is set by controls: 0 for no effect and ±100 for the full control effect.

Row | Structure (SMILES) | activity change, negative = inhibition
1 | CCCNc1ccc2ncc(-c3ccc4[nH]ncc4c3)n2n1 | -13.4% (inactive)
2 | CC/C=C\CC1C(=O)C=CC1(CCCCCCCC(=O)O)OC(C)=O (stereo not drawn) | -7.65% [at 57.7 µM] (inactive)
3 | N#C[C@@H]1C[C@H](F)CN1C(=O)CNC1[C@H]2CN(C(=O)c3ccc(F)cc3)C[C@@H]12 (stereo partly drawn) | -2.47% (inactive)
4 | CC1(C)CC[C@]2(C(=O)O[C@@H]3O[C@H](CO)[C@@H](O)[C@H](O)[C@H]3O)CC[C@]3(C)C(=CCC4[C@@]5(C)C[C@@H](O)[C@H](O)[C@](C)(C(=O)O)C5CC[C@]43C)C2C1O (stereo partly drawn) | 4.85% [at 30.2 µM] (inactive)
5 | C=C1CCC2C(C)(C)CCC[C@]2(C)[C@H]1C/C=C(\CO)C(=O)C(=O)O (stereo partly drawn) | -0.419% [at 57.7 µM] (inactive)
6 | CC(C)C(C(=O)N(C)C(C)C(N)=O)N(C)C(=O)C1CCCN1C(=O)/C=C/C=C/C(O)C(C)O (stereo not drawn) | -1.2% [at 57.7 µM] (inactive)
7 | CCC(=O)O[C@H]1C(C)(C)[C@H]([C@@H](O)C(=O)OC)[C@]2(C)C(=O)[C@@]1(O)[C@H]1O[C@]13C1CC(=O)O[C@@H](c4ccoc4)[C@]1(C)CCC32 (stereo partly drawn) | -9.3% [at 30.2 µM] (inactive)
8 | C=CC(C)(C)c1[nH]c2ccccc2c1C[C@@H]1NC(=O)[C@H](Cc2c[nH]c3ccccc23)NC1=O | -7.02% [at 57.7 µM] (inactive)
9 | COC(=O)C1=CO[C@@H](O[C@@H]2O[C@H](CO)[C@@H](O)[C@H](O)[C@H]2O)C2C1C(=O)C[C@H]2C (stereo partly drawn) | 2.21% [at 57.7 µM] (inactive)
10 | C=C(C)C(=O)OC1C(OC(C)=O)/C(C=O)=C\CC/C(CO)=C/C2OC(=O)C(=C)C21 (stereo not drawn) | 3.83% [at 57.7 µM] (inactive)
11 | C=CC1C(OC2OC(CO)C(O)C(O)C2O)OC=C(C(=O)OC)C1CC1CC(=O)CC(CCc2ccc(O)cc2)O1 (stereo not drawn) | 1.17% [at 30.2 µM] (inactive)
12 | COc1cc(O)c([C@@H](CC(=O)N2CC(C)CC(C)C2)c2ccc3c(c2)OCO3)c(OC)c1 (stereo partly drawn) | 1.64% (inactive)
13 | COc1ccc(-c2ccc3c(N4CCOCC4)nc(N4CC(C)OC(C)C4)nc3n2)cc1CO (stereo not drawn) | 1.33% (inactive)
14 | N#CC(c1ccnc(OCc2ccc(CN3CCOCC3)cc2)n1)c1nc2ccccc2s1 (stereo not drawn) | -7.36% (inactive)
15 | N[C@H]1Cc2ccccc2N(O)C1=O | 0.0448% (inactive)
16 | CCCC1(c2ccccc2)NC(=O)N(CC(=O)N(C)Cc2c(F)cccc2Cl)C1=O (stereo not drawn) | 7.44% (inactive)
17 | Nc1nc2c(ncn2[C@@H]2O[C@@H]3COP(=O)(O)O[C@H]3[C@H]2O)c(=O)[nH]1 | 4.64% (inactive)
18 | COC(=O)C[C@H]1C(C)(C)[C@H](OC(C)=O)C2CC3=C4CC(=O)O[C@@H](c5ccoc5)[C@]4(C)CCC3[C@@]1(C)C2=O (stereo partly drawn) | -6.72% [at 57.7 µM] (inactive)
19 | C=C1CC[C@@H]2[C@](C)(CO[C@@H]3O[C@H](CO)[C@@H](O)[C@H](O)[C@H]3O)[C@H](O)CC[C@@]2(C)[C@@H]1C/C=C1/C(=O)OC[C@H]1O | 1.51% [at 57.7 µM] (inactive)

Row | Structure (SMILES) | activity change, negative = inhibition
20 | C/C=C/C=C/[C@@H]1O[C@](O)([C@H](CC)C(=O)NC/C=C/C=C(\C)[C@@H](OC)[C@@H](C)C2OC(/C=C/C=C/C=C(\C)C(=O)c3c(O)cc[nH]c3=O)[C@H](O)[C@@H]2O)[C@H](O)[C@H](O)C1(C)C (stereo partly drawn) | -4.18% [at 30.2 µM] (inactive)
21 | CC(C)=C/C=C\[C@H](C)[C@H]1CC[C@]2(C)C[C@@H]3C(C)=CC(=O)C3/C(CO)=C\C[C@@H]12 (stereo partly drawn) | 2.22% [at 57.7 µM] (inactive)
22 | CC12CCC3c4ccc(OC5OC(C(=O)O)C(O)C(O)C5O)cc4CCC3C1CCC2O (stereo not drawn) | -0.816% (inactive)
23 | COc1cc2c(cc1OC)CC(=O)N(CCCNC[C@H]1Cc3cc(OC)c(OC)cc31)CC2 | 2.07% (inactive)
24 | COC(=O)C1(C)CCC2(C(=O)O)CCC3(C)C(=CCC4C5(C)CC(O)C(OC6OCC(O)C(O)C6O)C(C)(CO)C5CCC43C)C2C1 (stereo not drawn) | -4.11% [at 30.2 µM] (inactive)
25 | C=C(C(=O)O)C1CCC2(C)CCC(O)C(C)(O)C2C1 (stereo not drawn) | 0.832% (inactive)
26 | O=C1OCC(c2ccccc2)=C1Cc1ccccc1 | 1.16% (inactive)
27 | CC(C)CC1NC(=O)C(C)NC(=O)C(CC(C)C)OC(=O)CCCNC1=O (stereo not drawn) | 1.17% [at 57.7 µM] (inactive)
28 | NC1(C(=O)NC(CCO)c2ccc(Cl)cc2)CCN(c2ncnc3[nH]ccc23)CC1 (stereo not drawn) | 1.75% (inactive)
29 | O=C(OCC1=CC(O)C2C=CO[C@@H](O[C@@H]3O[C@H](CO)[C@@H](O)[C@H](O)[C@H]3O)C12)c1ccccc1 (stereo partly drawn) | 5.33% [at 57.7 µM] (inactive)
30 | Cc1cc(Nc2nc(NC(C)c3ncc(F)cn3)ncc2Cl)n[nH]1 (stereo not drawn) | 3.37% (inactive)
31 | COc1cc(-c2ncn(/C=C\C(=O)OC(C)C)n2)cc(C(F)(F)F)c1 | 2.33% (inactive)
32 | COc1ccc(-c2nc(-c3ccc(-c4cccc(Cl)c4)o3)[nH]c2-c2ccc(OC)cc2)cc1 | 0.901% (inactive)
33 | CC(=O)OC1/C(C)=C/C(=O)C(OC(C)=O)C(C)(C)/C=C/C(C)C(=O)C2(OC(C)=O)CC(C)C(OC(=O)c3ccccc3)C12 (stereo not drawn) | 3.93% [at 30.2 µM] (inactive)
34 | O=C(/C=C/c1ccc(O)cc1)N[C@@H](Cc1ccc(O)cc1)C(=O)O | -0.539% [at 57.7 µM] (inactive)
35 | CCCCNc1ccc(-c2ccc(CN3CCOCC3)cn2)c(NC2CCC(O)CC2)c1 (stereo not drawn) | -2.49% [at 57.7 µM] (inactive)
36 | CC(c1ncncc1F)C(O)(Cn1cncn1)c1ccc(F)cc1F (stereo not drawn) | -8.29% (inactive)
37 | CC1=C2C[C@H]3O[C@@]3(C)CCC3O[C@@]3(C)C[C@@]2(O)OC1=O (stereo partly drawn) | 3.52% (inactive)
38 | CC(=O)N[C@H]1[C@H](O[C@H]2CC[C@@]3(C)C(CC[C@]4(C)C3CC=C3C5CC(C)(C)CC[C@]5(C(=O)O)[C@H](O)C[C@]34C)C2(C)C)O[C@H](CO[C@@H]2OC[C@H](O)[C@H](O)[C@H]2O[C@@H]2OC[C@@H](O)[C@H](O)[C@H]2O)[C@@H](O)[C@@H]1O (stereo partly drawn) | -0.392% [at 30.2 µM] (inactive)
